The values below come from ChEMBL document CHEMBL3988442, “University of Dundee, Small-Polar-MMV Screening Library” (2021).

Molecules are shown by their SMILES. Hit rate of the full screen: of about 48,000 compounds, about 13,000 (27%) showed an effect of 50% or more. Some of the results follow.

The subject of the experiment is Wolbachia pipientis. As to the kind of experiment: Anti-Wolbachia Cell-Based Screen. Details: scale not given: in the data most compounds retested in dose-response had high values. Format: functional. The note with it: 5 µM.
Regarding `CC(C)OC(=O)N1C[C@H]2CC[C@@H]1CN(C(=O)c1ccccc1)C2`, the “Percent Effect” value is -6.398%. With `CCN(CC)CCn1cnc(-c2ccccc2)c1-c1ncc[nH]1` the figure was -14.65%. With `CN(C)c1nc2c(c(NCc3cc(O)ncn3)n1)CCCC2` the figure was 14.14%. With `CS(=O)(=O)c1ccc(CNC(=O)N2CCC(c3ccccc3)CC2)cc1` the figure was -1.969%; with `OC1(CN2CCC(Cc3ncccn3)CC2)CCCCC1`, 116.2%; with `COCCN(Cc1ccccn1)C(=O)CC1OCCc2sccc21` (stereo not drawn), 9.879%. As to `CC(=O)NCc1ccc(C(=O)N2CCCC2c2cnn(C)c2)o1` (stereo not drawn), the “Percent Effect” value is 4.332%.

For `CN(C)C1CCN(C(=O)NCc2ccc(Cn3cncn3)cc2)CC1`, the “Percent Effect” value is -7.697%.

`CCn1nc(C)c(CN2CCC(c3ccn[nH]3)C2)c1C` (stereo not drawn): the “Percent Effect” value was 102.4%. Next, `CS(=O)(=O)N1CCCCCC1C1CCN(c2ncccc2C#N)CC1` (stereo not drawn): -0.7273%; `COc1ccc(N(C)C(=O)C2CN(C)CCO2)cc1Cl` (stereo not drawn): 4.765%. With `COc1ccc(CN(C)[C@@H]2CN(C(=O)c3cnn(C)c3)C[C@H]2O)cc1` the figure was 88.16%.

For the compound `CC(C)[C@@H]1CN(CCOc2ccc(Cl)cc2)C[C@H]1NS(C)(=O)=O`, the “Percent Effect” value is reported as 1.84%. With `C1CCN(CCOC2CCNC2)CC1.Cl.Cl` (stereo not drawn) the figure was -5.434%.

`CCN1C(=O)CC[C@@H]2N(C(=O)CCn3nccc3C)CCCC[C@@]21C`: the “Percent Effect” value was 96.02%.

Take `COc1ccc(C(=O)Nc2nncs2)cn1`: the “Percent Effect” value is -3.004%. Consider `CN(Cc1ccc2c(c1)OCO2)Cc1nc(Cc2ccccc2)no1`, for which the “Percent Effect” value turned out to be -7.147%.

In the case of `NC(=O)COc1ccc(CNC(=O)CN2CCc3ccccc32)cc1`, the “Percent Effect” value worked out at -10.38%. Next, `COc1cc(Br)c(CNC(C)c2nnc3n2CCC3)cc1OC` (stereo not drawn): 2.226%; `CCN(Cc1ccncc1)Cc1cn(-c2ccccc2)nn1`: -1.691%; `Cc1ccc(Oc2ncccc2CNC2CCCCC2)cn1`: -2.321%.

As for `COCCn1cc(C(=O)NC2CCS(=O)(=O)C2)c2ccccc2c1=O` (stereo not drawn), the “Percent Effect” value came to 102%. With `O=C1CC[C@H]2CN(Cc3cccnc3)CC[C@H]2N1CCc1c[nH]cn1` the figure was -39.87%.

As to `CC(C)(C)OC(=O)NCCC(=O)N(CCC#N)Cc1ccco1`, the “Percent Effect” value is given as 11.1%. Next, `CN(CCOc1cccc(CNS(C)(=O)=O)c1)C1CCOCC1`: -5.968%; `CC(=O)Nc1cc(CN(C)C)ccc1C`: -5.311%. On to `O=C(c1ccncc1F)N1C[C@H]2CC[C@@H]1CN(Cc1cccnc1)C2`, for which the “Percent Effect” value is given as -17.68%.

Turning to `Cc1ccccc1N1CCN(C(=O)CSc2ccncc2)CC1=O`, the “Percent Effect” value came out at -3.872%. For `CCc1nc(CC(=O)N2CCC(C(=O)N3CCCC3)CC2)cs1`, the “Percent Effect” value was -3.887%. As to `c1ccc(Oc2ncccc2CNCc2ccccn2)cc1`, the “Percent Effect” value is listed as 6.646%. Next, `CCCS(=O)(=O)N1CCOC2(CCCN(c3ccc(C)nn3)C2)C1` (stereo not drawn): 6.152%; `NC(=O)c1c(SCCN2CCCCC2)sc2c(O)cc(=O)[nH]c12`: 88.72%.

Regarding `Cc1cccc(C(=O)N2CCCn3cnc(CN4CCCC4=O)c3C2)n1`, the “Percent Effect” value is 84.9%.

Turning to `COc1cc(C(C)=O)ccc1OCC(=O)N(C)Cc1cnn(C)c1`, the “Percent Effect” value was -3.043%. As for `Cc1cccnc1CN1CCN(C[C@]2(O)CCCN3CCCC[C@@H]32)CC1`, the “Percent Effect” value amounted to 4.951%.

On to `COCC(=O)N1CCC2(CC1)COCCN2CCN(C)C.O=C(O)C(F)(F)F.O=C(O)C(F)(F)F`, for which the “Percent Effect” value is recorded as -13.01%. In the case of `CCNC(=O)CN1CCN(c2ccnc3c(F)ccc(F)c23)CC1`, the “Percent Effect” value is 11.86%.

As for `CCNc1ccnc(-c2ccnc3c2ccn3C)n1`, the “Percent Effect” value was found to be 5.655%. With `CCNC(=O)NC(=O)CN(CC(C)O)c1ccccc1` (stereo not drawn) the figure was -6.081%. With `CSc1ccc(C(=O)N2CC(=O)N(Cc3ccccc3)CC(O)C2)cc1` (stereo not drawn) the figure was 97.14%. With `CC1(C)Cc2nc(C(C)(C)C)ncc2C(NC(=O)C2(N)CC2)C1` (stereo not drawn) the figure was 76.58%; with `CCc1nc(NC2CCCN(C(=O)c3cccs3)C2)c2cnn(C)c2n1` (stereo not drawn), 96.59%; with `CN1CCC2(CCN(Cc3nccs3)CC2)C1=O.O=C(O)C(F)(F)F`, 4.782%. Consider `O=C(O)C(F)(F)F.O=C(c1ccoc1)N1C[C@@H]2[C@@H](C1)OCC(=O)N2Cc1cccnc1`, for which the “Percent Effect” value is -4.595%.

As to `Cc1cc(Nc2cnccn2)cc(C2CCCNC2)n1` (stereo not drawn), the “Percent Effect” value turned out to be 90.08%.

For `COCCN1C(=O)CC(N2CCN(c3ccc(OC)cc3)CC2)C1=O` (stereo not drawn), the “Percent Effect” value is recorded as 6.624%. Next, `OCC1(Cc2ccc(F)cc2F)CCCN(Cc2ccncc2)C1` (stereo not drawn): -2.33%; `Cc1nc(CN2CCCC(NCc3cccc4ccccc34)C2)no1` (stereo not drawn): 107.2%. Next, `CC(C)(C)c1ncc(C(=O)NCCn2ccnc2)s1`: -7.496%; `Cc1[nH]ccc1C(=O)N[C@H]1CN(S(C)(=O)=O)C[C@@H]1C1CC1`: 3.151%.

As to `O=C(COc1cccc(F)c1)N1C[C@H](CO)C[C@H](CN2CCCC2)C1`, the “Percent Effect” value is recorded as -0.9347%.

Consider `O=C(O)[C@@H]1CN(C(=O)CCc2ccccn2)C[C@H]1c1ccccc1`, for which the “Percent Effect” value worked out at 11.77%. For `O=C(c1ccc(Cl)cc1)N1CCCn2nnc(Cn3cccn3)c2C1`, the “Percent Effect” value is reported as 10.27%. With `CCc1nc(CC)n(CC(=O)N(C)Cc2ccc(F)cc2)n1`, the “Percent Effect” value is -4.811%. Next, `CC(NC(=O)Cc1cccs1)(C(N)=O)c1cccc(Cl)c1` (stereo not drawn): 80.31%; `COc1ncc(-c2ccc(C(N)=O)cc2)c(OC)n1`: 99.76%. Next, `C=C(C)COc1ccccc1C(=O)NCCCc1nnn[nH]1`: 115.9%. Turning to `Cl.O=S1(=O)CCC(NCCn2cncc2-c2ccc3c(c2)CCCO3)C1` (stereo not drawn), the “Percent Effect” value stood at 81.24%. With `CN(Cc1cccnc1)CC1CNCc2nccn2C1` (stereo not drawn) the figure was -0.6774%; with `CN(C)S(=O)(=O)c1ccc(CN2CCCC2c2ccsc2)o1` (stereo not drawn), 153.1%. Regarding `CCc1nn(C)c(Cl)c1CN1CCN(c2ccc(Cl)nn2)CC1`, the “Percent Effect” value was -2.423%. Next, `CNC(=O)C1CN(C(=O)c2cccnc2)CCN(S(C)(=O)=O)C1` (stereo not drawn): 102.1%; `Cn1ccc(C(=O)N2CCCC2c2ccc3c(c2)OCCO3)cc1=O` (stereo not drawn): 4.386%; `COCc1cccc(CNC(=O)c2c(C)noc2C(C)C)c1`: 76.98%. As to `COCCN1CCCC1c1nccnc1Nc1nc(C)cs1` (stereo not drawn), the “Percent Effect” value turned out to be -1.129%.

For the compound `Clc1ccc(CN2CCCC(Cn3cncn3)C2)c2ncccc12` (stereo not drawn), the “Percent Effect” value is listed as -4.031%. As to `CCc1cnc2c(c1NCc1ccc(OC)cc1)c(=O)n(C)c(=O)n2C`, the “Percent Effect” value is reported as 121.6%. With `Cc1cnn(CC2CCCN2C(=O)c2cccnc2-n2cncn2)c1` (stereo not drawn) the figure was 106.4%; with `CC(Cn1ccnc1)NC(=O)NCCN1CCc2ccccc2C1` (stereo not drawn), 3.376%; with `CC(C)c1nccn1-c1nccnc1C1CCCN1Cc1cccnc1` (stereo not drawn), 125.6%. On to `O=C(N1CCOCC1)[C@@]12CCO[C@@H]1CCN(Cc1ccccc1F)C2.O=C(O)C(F)(F)F`, for which the “Percent Effect” value is recorded as 14.16%. For `Cc1nn(C)cc1CN(Cc1ccccn1)Cc1ccccc1Cl`, the “Percent Effect” value is 76.4%. Consider `Cc1ccc(CN2CC[C@@H](O)[C@@H]2Cc2ccccc2)o1.O=C(O)C(F)(F)F`, for which the “Percent Effect” value is 1.325%. Regarding `CCN(CC)C(CNC(=O)c1c(C)noc1C(C)C)c1ccsc1` (stereo not drawn), the “Percent Effect” value came out at 108.9%. For `CCn1ncc2c1C(COC)N(C(=O)c1cccs1)CC2.O=C(O)C(F)(F)F` (stereo not drawn), the “Percent Effect” value is 114.8%.

As to `COCCCn1ccc(NC2CCOCC2)n1`, the “Percent Effect” value was 12.54%. With `COc1cc(C(=O)NCC2(N(C)C)CCN(C)CC2)c2ccccc2n1`, the “Percent Effect” value came to 126.6%. With `O=C(CCc1nc(Cl)n[nH]1)N1CCC2(CCCN(CC3CCC3)C2=O)C1` (stereo not drawn) the figure was -5.22%; with `O=C1NC(c2ccccc2)=N[C@@]12CC[C@@H]1CN(Cc3ccoc3)C[C@@H]12`, -8.675%. With `CCC1CN(CC(=O)N2CCCC2)CCN1CCOC` (stereo not drawn) the figure was 124%. Consider `CCOc1ccccc1C(=O)N1CC(=O)N(C2CCC2)CC(O)C1` (stereo not drawn), for which the “Percent Effect” value worked out at 90.13%. As for `CC(C)N(C)C(=O)CN1CCCC(c2ccc(C(=O)O)cc2)C1` (stereo not drawn), the “Percent Effect” value is 0.2821%. For the compound `CN(C)C(=O)CNC(=O)c1nc2c(s1)CCCN2Cc1ccccc1`, the “Percent Effect” value is recorded as -13.23%. With `Cc1ccccc1S(=O)(=O)Cc1nsc(N(C)C)n1` the figure was -10.46%; with `CCO[C@@H]1CN(Cc2scnc2C)[C@@H]2CCCO[C@@H]21.O=C(O)C(F)(F)F.O=C(O)C(F)(F)F`, -1.893%; with `CN(CC(=O)NC(C)(C)C)Cc1cccc2c1OCCO2`, -43.12%. With `Cc1nc2ncnn2c2ccn(-c3cccnc3O)c(=O)c12` the figure was -8.283%; with `Cn1ccnc1C(=O)NC[C@@H]1OC[C@H]2CN(S(C)(=O)=O)CC[C@H]21`, -19.48%; with `Cc1nccc(-c2cccc(NCc3nc(C(C)C)no3)c2)n1`, 4.778%. Next, `CCN(C)c1ncnc2c1CCN(C(=O)[C@H]1CCCO1)CC2`: 4.637%; `Cc1oc(-c2ccccc2)nc1CC(=O)NC1=NCCS1`: -12.38%. Consider `CCC1CN(CC(=O)NC(C)C)CCO1` (stereo not drawn), for which the “Percent Effect” value was -17.56%. Next, `Cc1cc(C(=O)N(Cc2c(C)nn(C)c2C)C(C)C)nc(C)n1`: 12.98%; `Cc1nn(C)c(C)c1NC(=O)CNC(c1ccc(F)cc1)C1CCC1` (stereo not drawn): 19.96%; `O=C1CCCN1CCCC(=O)N1CCCCC1c1ccc(F)cc1` (stereo not drawn): -8.614%. With `Cc1cc(CN2CCN(C(=O)C3(C#N)CCCCC3)CC2)on1` the figure was -1.898%; with `Cn1ncc(N2CCC(CNC3CC(C)(C)CC(C)(C)C3)C2)cc1=O` (stereo not drawn), 8.981%; with `CCOc1cccc(CN(Cc2cnn(C)c2)CC(C)C)c1O`, 5.177%. Next, `Cc1cnn(CC2CCCN2c2ncnc3sccc23)c1` (stereo not drawn): -4.98%.

For the compound `N#Cc1ncn(CCC(=O)Nc2ccccc2F)n1`, the “Percent Effect” value is recorded as 141.3%. As to `COC(=O)N1CCCCC1C(=O)N1CCN(c2ncccc2C)CC1` (stereo not drawn), the “Percent Effect” value is -6.544%. Next, `COc1ccccc1N1CCCC(NC(=O)Nc2cccnc2)C1` (stereo not drawn): -7.582%. With `CC(=O)N1CC(=O)N(c2ccsc2)CC12CCN(Cc1ccccn1)C2.O=C(O)C(F)(F)F` (stereo not drawn) the figure was -6.842%.
